Screening data: PubChem BioAssay, several laboratories
FAS-TE inh: inhibitors of human fatty acid synthase thioesterase domain. inhibition, % at 15 µM. recombinant FAS-TE, OMFH fluorogenic substrate, fluorescence endpoint. 360,000 tested, 0.67% active. P49327. AID 602261;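 active = compounds whose normalised, plate-corrected inhibition of enzyme fluorescence in the single-dose primary screen is 50% or more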;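 also: 0% = DMSO with enzyme and 100% = substrate without enzyme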
GRIN3A LBD mod: modulates the human NR3A ligand-binding domain; 340,000 tested, 2.5% active; NR3A LBD differential scanning fluorimetry, Tm shift; 0% = protein alone, 100% = glycine-bound protein; Tm shift relative to glycine control, % at 25 µM;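 active = melting temperature shift of at least 10% of the positive control shift, at one fixed dose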
ADAM10 inh: inhibits human ADAM10; recombinant ADAM10, EDANS/DABCYL FRET peptide cleavage, 3 h; inhibition, % at 7 µM; 370,000 tested, 0.62% active; O14672;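 active = inhibition above a per-campaign cutoff equal to the mean of compounds falling between control-based bounds plus 3 SD, cut at about 20% in these data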;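 also: 0% = DMSO wells while the 100% control is not disclosed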
sPLA2-III inh: Blocks human group III sPLA2 activity; AID 743126; 370,000 tested, 0.56% active; Q9NZ20; inhibition, % at 12.2 µM; QFRET BODIPY PC-A2 liposome hydrolysis, fluorescence;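 active = inhibition above mean plus 3 SD of compounds lying within the high and low control bounds, cut at about 19% in these data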;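 also: 0% = median of test compound wells and 100% = no enzyme DMSO wells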
Target sequence (Q9NZ20 whole entry, looked up): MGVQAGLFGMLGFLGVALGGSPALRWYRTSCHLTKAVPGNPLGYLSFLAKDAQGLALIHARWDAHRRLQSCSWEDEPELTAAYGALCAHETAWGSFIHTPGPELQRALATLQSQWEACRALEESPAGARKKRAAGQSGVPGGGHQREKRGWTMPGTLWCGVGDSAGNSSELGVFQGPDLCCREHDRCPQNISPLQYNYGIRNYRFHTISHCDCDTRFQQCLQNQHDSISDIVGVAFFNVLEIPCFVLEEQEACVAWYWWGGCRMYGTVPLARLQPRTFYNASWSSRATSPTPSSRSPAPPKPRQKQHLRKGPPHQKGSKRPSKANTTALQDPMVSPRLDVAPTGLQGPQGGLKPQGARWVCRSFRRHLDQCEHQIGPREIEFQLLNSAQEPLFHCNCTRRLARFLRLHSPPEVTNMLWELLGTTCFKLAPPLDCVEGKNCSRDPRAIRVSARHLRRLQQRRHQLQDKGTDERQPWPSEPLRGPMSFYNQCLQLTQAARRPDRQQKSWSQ
ADAM17 inh: ADAM17 inhibition, QFRET primary screen. inhibition, % at 6.95 µM. 370,000 tested, 0.83% active. recombinant ADAM17, EDANS/DABCYL FRET peptide cleavage. P78536;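 active = inhibition above the mean of compounds lying between control limits plus 3 SD, set per campaign, cut at about 8.5% in these data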;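 also: 0% = DMSO-only wells as the low control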
ADAM10 confirm: human ADAM10 inhibition, confirmation; shares compounds with ADAM10 inh; ADAM10 QFRET peptide cleavage, EDANS fluorescence; inhibition, % at 6.95 µM; 2,100 tested, 1% active; AID 743208;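 active = inhibition above about 20% chosen separately for each screening run, limit read from the data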;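 also: 0% = DMSO wells and 100% = marimastat wells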
ADAM17 ctr: ADAM17 inhibition, counter-screen for ADAM10 exosite hits; shares compounds with ADAM10 inh; ADAM17 QFRET peptide cleavage, EDANS fluorescence; inhibition, % at 6.95 µM; 2,100 tested, 0.5% active;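 active = mean triplicate inhibition above the solvent-only control wells' mean plus 3 SD, cut at about 12% in these data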;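 also: 0% = DMSO wells and 100% = marimastat wells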
ADAM10 ctr: inhibits human ADAM10 in ADAM17 exosite counter-screen; shares compounds with ADAM17 inh; recombinant ADAM10, EDANS/DABCYL FRET peptide cleavage, 3 h; inhibition, % at 6.95 µM; 2,900 tested, 47% active;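 active = mean inhibition over the triplicate runs exceeds the activity threshold set in the earlier primary screen, cut at about 20% in these data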;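 also: 0% = DMSO wells and 100% = marimastat wells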
ADAM17 confirm: confirmation of inhibitors of human ADAM17; shares compounds with ADAM17 inh; recombinant ADAM17, EDANS/DABCYL QFRET peptide cleavage; inhibition, % at 6.95 µM; 2,900 tested, 65% active;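 active = mean inhibition across replicates above the hit cutoff set in the primary screen, cut at about 8.5% in these data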;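 also: 0% = DMSO wells and 100% = marimastat wells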
* = called active by the depositor; x = not tested or not shown. Hits are enriched below; roughly 4.3% of the tested compounds scored in any of these assays.

SMILES	FAS-TE inh	GRIN3A LBD mod	ADAM10 inh	sPLA2-III inh	ADAM17 inh	ADAM10 confirm	ADAM17 ctr	ADAM10 ctr	ADAM17 confirm
Cc1cc(C)cc(-n2c(C)cc(/C=C3\C(=N)N4N=C(CC(C)C)SC4=NC3=O)c2C)c1	33.5	-4.8	1.8	-3.9	-3.6	x	x	x	x
COC(=O)c1ccc(Nc2ncnc3c2cnn3-c2cccc(C)c2)cc1	9.1	-2.3	-18.4	-1.2	-0.9	x	x	x	x
COc1ccc(C2(C)NC(=O)N(CC(=O)Nc3c(C)n(C)n(-c4ccccc4)c3=O)C2=O)cc1 (configuration not stated)	-5.6	-0.6	-1.8	-7.4	-1.8	x	x	x	x
O=c1[nH]c(SCc2ccccc2F)nc2ccccc12	0.1	-1.4	-2.0	-10.5	-4.6	x	x	x	x
C[C@@H](CO)N(CCc1cn(Cc2ccccc2)nn1)S(=O)(=O)c1ccccc1Br	x	x	-2.3	-2.3	-2.1	x	x	x	x
COc1ccc(OC)c(-c2csc(NC(=O)CSc3ccccc3)n2)c1	16.8	5.4	19.9*	-24.2	10.2*	5.6	1.9	24.6*	10.9*
O=C(OCc1c(-c2ccccc2)ncc2ccccc12)c1ccc(C(F)(F)F)cc1	35.8	-30.1	-6.4	4.7	-6.0	x	x	x	x
CCOC(=O)c1ccc(NC(=O)CN(Cc2ccc(Cl)cc2)S(C)(=O)=O)cc1	21.5	-4.7	26.1*	-46.6	11.3*	1.1	0.3	25.1*	15.2*
O=C(Nc1ccc(C(F)(F)F)cc1)c1cc(S(=O)(=O)NCC2COc3ccccc3O2)ccc1F (configuration not stated)	44.3	32.1*	25.3*	-14.9	12.6*	5.5	2.0	50.6*	23.6*
COC(=O)[C@H]1C[C@@]2(C)c3ccccc3N(S(=O)(=O)c3ccccc3)[C@H]2N1C(=O)CNC1CCCCC1	x	x	-5.9	-2.3	-2.1	x	x	x	x
Cc1ccc(Oc2cc(NC(=O)CCCn3nc([N+](=O)[O-])cc3C)cc([N+](=O)[O-])c2)cc1	40.6	10.2*	22.7*	-33.8	12.9*	6.4	2.7	31.7*	17.6*
Cc1nc(SCC(=O)N(C)c2ccccc2)[nH]c(=O)c1C	x	x	-1.5	2.7	-2.5	x	x	x	x
OC(c1cccc(Cl)c1)c1ncc(-c2ccc(Oc3ccccc3)cc2)[nH]1 (configuration not stated)	15.9	x	24.7*	-16.2	11.2*	9.5	4.2	41.8*	21.0*
Cc1cc(S(=O)(=O)Nc2ccc(C(=O)N3CC(C)OC(C)C3)cc2)ccc1F (configuration not stated)	-5.8	0.3	4.7	-12.3	-0.1	x	x	x	x
CCOc1ccc(NS(=O)(=O)c2cc(NC(=O)c3cccc(C)c3)ccc2Cl)cc1	30.2	9.4	31.1*	-27.7	13.7*	7.8	3.0	31.4*	18.7*
Cc1cc(NC(=O)c2c(F)cccc2Cl)n(-c2nc3ccccc3[nH]2)n1	24.1	-2.1	29.7*	-5.6	10.3*	16.6	5.6	39.7*	16.7*
OC(c1ccc(Cl)c(Cl)c1)c1ncc(-c2ccc(C(F)(F)F)cc2)[nH]1 (configuration not stated)	38.7	x	26.3*	-9.5	9.0*	7.6	1.8	29.6*	14.7*
Cc1cccc(C(=O)Nc2cccc(NC(=O)c3ccccc3)c2)c1	9.9	-4.6	25.9*	-14.4	10.3*	2.9	-0.3	15.6	10.8*
Oc1ccc(Br)cc1-c1cc(-c2ccccc2F)[nH]n1	-0.6	9.7	5.8	-26.7	2.4	x	x	x	x
Cc1cc(C)nc(NS(=O)(=O)c2ccc(NC(=O)c3cccs3)cc2)n1	-4.8	6.9	-1.4	-5.8	-2.9	x	x	x	x
O=C(NC(NC(=S)Nc1cccc(Cl)c1)C(Cl)(Cl)Cl)OCc1ccccc1 (configuration not stated)	36.9	29.4*	28.4*	-11.3	10.3*	11.5	3.8	35.0*	20.2*
